Measured values as given in PubChem BioAssay (Tox21).
Records with an inconclusive call do not appear. The source made the active and inactive calls. Unless noted, the call rests on the fitted dose curve; in most records, active means well fitted curve in the direction sought with a large enough effect in the repeat runs; inconclusive means weak or mixed curves; inactive means no such curve, though single readings can be large; an effect the other way counts as inactive or inconclusive.

Tests used:
[1] = qHTS assay for small molecules that induce genotoxicity in human embryonic kidney cells expressing luciferase-tagged ATAD5 (AID 651632); conditions: HEK293T ATAD5-luciferase induction, 16 h; series mostly up to 83.3 µM; further: nearly all actives have a fitted effect of over 15% in size
Method in brief: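 Reporter cells (HEK293T) express luciferase-tagged ATAD5, a protein that accumulates after DNA damage. Treat 16 hr at 37C/5% CO2, add Amplite, wait 30 min at RT, and read luminescence.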

[2] = qHTS assay for small molecule disruptors of the mitochondrial membrane potential (AID 720635); conditions: HepG2 mitochondrial membrane potential, Mito-MPS dye ratio; series mostly up to 83.2 µM; further: potency means the concentration at half of the fitted maximal effect
Method in brief: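 HepG2 cells (2,000/well) attached overnight at 37C, then took compound for 1 hr at 37C, 5% CO2. Mito-MPS dye was added for 30 min; fluorescence was read at 490/535 nm (monomers) and 540/590 nm (aggregates).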

[3] = qHTS assay to test for compound auto fluorescence at 590 nm (red) in HepG2 cells (AID 720674); conditions: HepG2 autofluorescence, red 540/590 nm, 1 h; series mostly up to 91.3 µM
Method in brief: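 Compound auto-fluorescence is scored relative to Rose Bengal sodium, measured at 540/590 nm in live HepG2 cultures after 1 hr compound contact (37 C, 5% CO2).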

[4] = qHTS assay to test for compound auto fluorescence at 535 nm (green) in HepG2 cells (AID 720675); conditions: green autofluorescence 485/535 nm, 1 h; series mostly up to 91.3 µM
[5] = qHTS assay to test for compound auto fluorescence at 460 nm (blue) in HEK293 cells (AID 720678); conditions: blue autofluorescence 405/460 nm; series mostly up to 91.3 µM
Method in brief: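 HEK293 cells (2,000 per well, medium with 10% dialyzed FBS) attached for 4-5 hr at 37C, then received compound and stood overnight at 37C, 5% CO2. Blue fluorescence was read at Ex/Em 405/460 nm and expressed relative to triamterene.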

[6] = qHTS assay to test for compound auto fluorescence at 590 nm (red) in HEK293 cells (AID 720679); conditions: red autofluorescence 540/590 nm; series mostly up to 91.3 µM
Method in brief: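 HEK293 cells (2,000/well, medium with 10% dialyzed FBS) attached for 4-5 hr at 37C, received 23 nL compound and were incubated overnight at 37C, 5% CO2. Red fluorescence was then read at 540/590nm Ex/Em, referenced to Rose Bengal sodium.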

[7] = qHTS assay to test for compound auto fluorescence at 535 nm (green) in HEK293 cells (AID 720680); conditions: green autofluorescence 485/535 nm; series mostly up to 91.3 µM
[8] = qHTS assay to test for compound auto fluorescence at 460 nm (blue) in HEK293 cell free culture (AID 720681); conditions: cell-free medium, autofluorescence 405/460 nm (blue); series mostly up to 91.3 µM
Method in brief: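 Test compounds were pinned into cell-free culture medium (DMEM with 10% FBS) and fluorescence was read directly at Ex/Em 405/460 nm. Signals were expressed as fluorescence equivalents of triamterene, with DMSO vehicle as control.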

[9] = qHTS assay to test for compound auto fluorescence at 535 nm (green) in HEK293 cell free culture (AID 720682); conditions: cell-free medium, green autofluorescence 485/535 nm, hits give high values; series mostly up to 91.3 µM
Method in brief: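 Green-channel intensity (Ex/Em 485/535 nm) was recorded from compound-treated wells containing only DMEM with 10% FBS. Fluorescein provided the equivalency standard.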

[10] = qHTS assay to test for compound auto fluorescence at 590 nm (red) in HEK293 cell free culture (AID 720683); conditions: cell-free medium autofluorescence, Ex540/Em590 red; series mostly up to 91.3 µM
Method in brief: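 Tox21 10K library compounds were pinned into cell-free DMEM with 10% FBS and fluorescence was read at excitation 540 nm. Activity is expressed as Rose Bengal sodium equivalency.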

[11] = qHTS assay to test for compound auto fluorescence at 590 nm (red) in HepG2 cell free culture (AID 720684); conditions: cell-free medium autofluorescence, red 540/590 nm; series mostly up to 91.3 µM
Method in brief: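 Red fluorescence (540 nm excitation, 590 nm emission) was measured after compound transfer into cell-free MEM supplemented with 10% FBS. Values are equivalencies against Rose Bengal sodium.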

[12] = qHTS assay to test for compound auto fluorescence at 460 nm (blue) in HepG2 cell free culture (AID 720685); conditions: Cell-free culture medium, blue autofluorescence 405/460 nm; series mostly up to 91.3 µM
Method in brief: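 Compound (23 nL) or DMSO pinned into cell-free MEM with 10% FBS; blue fluorescence read at 405/460 nm excitation/emission, expressed as auto-fluorescence equivalency to triamterene.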

[13] = qHTS assay for small molecules that induce genotoxicity in human embryonic kidney cells expressing luciferase-tagged ATAD5 - cell viability (AID 651634; calls by dose curve; further: nearly all actives have a fitted effect of over 25% in size; further: potency means the concentration at half of the fitted maximal effect); conditions: HEK293T ATAD5-luc cells viability, CellTiter-Fluor, 15.5 h; series mostly up to 83.3 µM
Method in brief: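 Seeding of 2,000 HEK293T ATAD5-luciferase cells per well preceded pin-tool compound transfer. Plates sat 15.5 hr at 37C under 5% CO2, then fluorescence was read after 30 min with CellTiter-Fluor.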

[14] = qHTS assay to test for compound auto fluorescence at 535 nm (green) in HepG2 cell free culture (AID 720686); conditions: Cell-free medium, green autofluorescence 485/535 nm; series mostly up to 91.3 µM
[15] = qHTS assay to test for compound auto fluorescence at 460 nm (blue) in HepG2 cells (AID 720687); conditions: autofluorescence 405/460 nm, 1 h; series mostly up to 91.3 µM
Method in brief: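 Cells (2,000/well in MEM with 10% FBS) attached overnight at 37 C, then were exposed to compound or DMSO for 1 hr at 37 C, 5% CO2. Fluorescence read at Ex/Em 405/460 nm, expressed as triamterene-equivalent signal.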

[16] = molecular target: Glucocorticoid receptor (Homo sapiens) (UniProt P04150); assay: qHTS assay to identify small molecule agonists of the glucocorticoid receptor (GR) signaling pathway (AID 720691; active means well fitted activation curve with a large enough effect in the signal ratio in the repeat runs, not every such curve was filed as active; the % refers to the signal ratio); conditions: GR-bla HeLa, beta-lactamase reporter ratio, 18 h; activation: at 62.4 µM (top of the series)
Glucocorticoid receptor (Homo sapiens), sequence (P04150 whole entry, looked up): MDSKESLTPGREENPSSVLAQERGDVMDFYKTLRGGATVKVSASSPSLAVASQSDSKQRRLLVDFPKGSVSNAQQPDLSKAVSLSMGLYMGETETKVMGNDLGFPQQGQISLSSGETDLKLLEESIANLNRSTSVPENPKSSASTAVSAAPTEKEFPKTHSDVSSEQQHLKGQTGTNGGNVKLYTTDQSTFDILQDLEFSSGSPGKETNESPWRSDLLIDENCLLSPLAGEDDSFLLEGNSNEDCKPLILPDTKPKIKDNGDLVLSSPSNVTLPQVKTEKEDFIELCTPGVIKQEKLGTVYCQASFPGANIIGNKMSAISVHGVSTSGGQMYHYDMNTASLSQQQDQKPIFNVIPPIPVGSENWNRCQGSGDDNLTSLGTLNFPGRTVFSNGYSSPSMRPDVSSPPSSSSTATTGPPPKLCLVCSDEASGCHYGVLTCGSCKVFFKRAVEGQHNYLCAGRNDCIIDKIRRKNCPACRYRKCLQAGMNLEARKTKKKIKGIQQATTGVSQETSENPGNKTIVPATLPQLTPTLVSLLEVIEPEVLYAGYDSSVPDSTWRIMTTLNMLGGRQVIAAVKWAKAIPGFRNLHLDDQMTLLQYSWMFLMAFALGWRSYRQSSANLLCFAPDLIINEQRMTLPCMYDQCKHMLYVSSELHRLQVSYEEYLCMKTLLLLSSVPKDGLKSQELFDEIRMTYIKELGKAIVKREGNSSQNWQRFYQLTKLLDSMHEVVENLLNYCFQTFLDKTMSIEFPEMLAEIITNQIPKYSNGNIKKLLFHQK
Method in brief: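 Reporter read-out: fluorescence intensity following 2 h room-temperature LiveBLAzer B/G FRET substrate loading. Prior step: GR-bla HeLa cells held 4 h, then treated 18 h at 37 C.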

[17] = molecular target: Glucocorticoid receptor (Homo sapiens) (UniProt P04150); assay: qHTS assay to identify small molecule antagonists of the glucocorticoid receptor (GR) signaling pathway (AID 720692; active means well fitted inhibition curve with a large enough effect in the signal ratio in the repeat runs, not every such curve was filed as active; the % refers to the signal ratio); conditions: GR-bla HeLa, beta-lactamase FRET ratio, dexamethasone-stimulated, 18 h; series mostly up to 58.5 µM
Method in brief: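 Dexamethasone (5 nM final) stimulated a stably integrated GRE-beta-lactamase reporter in HeLa cells during 18 h co-incubation with compounds; signal was quantified as fluorescence intensity of B/G FRET substrate after 2 h.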

[18] = qHTS assay for small molecule agonists of the p53 signaling pathway - cell viability (AID 651633; calls by dose curve; further: nearly all actives have a fitted effect of over 30% in size; further: potency means the concentration at half of the fitted maximal effect); conditions: p53RE-bla HCT-116 viability, ATP luminescence, 16 h; series mostly up to 83.3 µM
Method in brief: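 p53RE-bla cells, seeded at 4,000 per well and rested 5 h at 37 C/5% CO2, received compounds in DMSO for 16 h at 37 C. CellTiter-Glo was then added, and luminescence was read after 30 min at room temperature to gauge cytotoxicity.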

[19] = qHTS assay for small molecule disruptors of the mitochondrial membrane potential - cell viability (AID 720634; calls by dose curve;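 further: human HepG2 liver cancer cells; nearly all actives have a fitted effect of over 20% in size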); conditions: HepG2 viability, ATP luminescence (CellTiter-Glo), 1 h; series mostly up to 83.2 µM
Method in brief: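 Measuring cytotoxicity alongside mitochondrial potential, the screen quantified ATP by luminescence in HepG2 cells after 1 hr compound incubation and a 30 min room-temperature CellTiter-Glo step.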

Measured: Potency

CCOc1nc2cccc(C(=O)OC(C)OC(=O)OC3CCCCC3)c2n1Cc1ccc(-c2ccccc2-c2nn[nH]n2)cc1 (stereo not given)
active: [2] 13.7 µM
inactive: [1] | [3] | [4] | [5] | [6] | [7] | [8] | [9] | [10] | [11] | [12]

CC(C)CCCCCCCCCCCCCCC(=O)O
inactive: [1] | [13] | [3] | [4] | [5] | [6] | [7] | [8] | [9] | [10] | [11] | [12] | [14] | [15] | [16] | [17]

O=[N+]([O-])c1cc(Cl)c(Cl)c(Cl)c1Cl
inactive: [18] | [13] | [19] | [3] | [5] | [6] | [7] | [8] | [9] | [10] | [11] | [12] | [14] | [15]

NNc1nc(-c2ccccc2)cs1
active: [13] 4.99 µM | [2] 1.58 µM
inactive: [1] | [3] | [4] | [5] | [6] | [7] | [8] | [9] | [10] | [11] | [12] | [14] | [15] | [16]

O=Cc1cc(O)ccc1Br
inactive: [1] | [13] | [3] | [4] | [5] | [6] | [7] | [8] | [9] | [10] | [11] | [12] | [14] | [15] | [16]
active: [2] 62 µM

CC(C)(C)CC(C)(C)c1ccc(O)c(Cc2ccc(Cl)cc2Cl)c1
active: [13] 23.7 µM | [2] 1.68 µM
inactive: [1] | [3] | [4] | [5] | [6] | [7] | [8] | [9] | [10] | [11] | [12] | [14] | [15]

On1ccccc1=S
inactive: [18] | [19] | [3] | [4] | [5] | [6] | [7] | [8] | [9] | [10] | [11] | [12] | [15] | [16]
active: [2] 0.762 µM

CCN(CC)CCNC(=O)c1c(C)[nH]c(/C=C2\C(=O)Nc3ccc(F)cc32)c1C
active: [18] 11.9 µM
inactive: [19] | [3] | [5] | [7] | [8] | [9] | [10] | [11] | [12] | [15]

Nc1ccccc1O
active: [2] 60.3 µM
inactive: [1] | [19] | [3] | [5] | [6] | [7] | [8] | [9] | [10] | [11] | [12] | [14] | [16]

CC1=C(/C=C/C(C)=C/C=C/C(C)=C/C=O)C(C)(C)CCC1
inactive: [3] | [4] | [5] | [7] | [8] | [9] | [10] | [11] | [12] | [14] | [15]
active: [18] 43 µM | [13] 60.8 µM | [2] 15.3 µM

O=CC=C(c1ccccc1)c1ccccc1
inactive: [1] | [13] | [3] | [4] | [5] | [6] | [7] | [8] | [9] | [10] | [11] | [12] | [14] | [15]
active: [2] 30.9 µM

O=C(N/N=C/c1ccccc1O)c1ccncc1
inactive: [19] | [3] | [4] | [5] | [6] | [7] | [8] | [9] | [10] | [11] | [14]

CC(C)(C)NC(=O)[C@@H]1C[C@@H]2CCCC[C@@H]2CN1C[C@@H](O)[C@H](Cc1ccccc1)NC(=O)[C@H](CC(N)=O)NC(=O)c1ccc2ccccc2n1
active: [2] 43.8 µM
inactive: [1] | [19] | [3] | [4] | [5] | [6] | [7] | [8] | [9] | [10] | [11] | [12] | [14]

CNc1ccc(O)cc1
inactive: [13] | [3] | [5] | [6] | [7] | [8] | [9] | [10] | [11] | [12] | [14] | [15]

Nc1ccc2cc(S(=O)(=O)O)cc(O)c2c1N=Nc1ccccc1C(F)(F)F
inactive: [1] | [3] | [5] | [6] | [7] | [8] | [9] | [10] | [11] | [12] | [14] | [15] | [16] | [17]

COc1cccc(N)c1
active: [13] 13.8 µM
inactive: [18] | [19] | [3] | [4] | [5] | [6] | [7] | [8] | [9] | [10] | [11] | [12] | [14] | [15] | [16]
